Most compounds without a hit are left out; they make up all but 1.4% or so of the library.
12-LOX inh: ALOX12 (human) lipoxygenase inhibition; purified 12hLO, xylenol orange hydroperoxide absorbance; Potency, µM (doses to about 108 µM), most hits filed as inhibitors; 580,000 compounds, 1.1% hits
Target sequence (P18054 whole entry, looked up): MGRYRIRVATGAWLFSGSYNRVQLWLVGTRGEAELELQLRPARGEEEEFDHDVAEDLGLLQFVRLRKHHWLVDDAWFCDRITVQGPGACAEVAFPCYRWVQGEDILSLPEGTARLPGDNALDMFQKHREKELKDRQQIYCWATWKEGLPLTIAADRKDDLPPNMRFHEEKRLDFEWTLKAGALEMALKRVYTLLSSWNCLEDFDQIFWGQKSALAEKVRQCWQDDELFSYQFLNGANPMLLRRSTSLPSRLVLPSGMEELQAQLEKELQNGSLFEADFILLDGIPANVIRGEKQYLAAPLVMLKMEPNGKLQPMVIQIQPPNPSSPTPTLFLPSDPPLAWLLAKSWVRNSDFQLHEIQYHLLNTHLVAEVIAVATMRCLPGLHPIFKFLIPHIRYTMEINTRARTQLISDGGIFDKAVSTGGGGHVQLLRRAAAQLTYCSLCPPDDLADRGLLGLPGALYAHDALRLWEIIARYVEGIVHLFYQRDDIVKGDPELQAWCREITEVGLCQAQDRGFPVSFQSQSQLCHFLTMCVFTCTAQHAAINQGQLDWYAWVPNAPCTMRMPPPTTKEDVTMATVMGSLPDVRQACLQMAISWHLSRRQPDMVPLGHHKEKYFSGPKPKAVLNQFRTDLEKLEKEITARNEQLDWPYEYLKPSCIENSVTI
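Purified human 12hLO (150 nM final) in 25 mM Hepes, 0.01% Triton X-100, pH 7.0 was preincubated 15 min at room temperature with compound. Then 40 uM arachidonic acid was added, 30 min. Hydroperoxide was read by Fe-XO absorbance ratio 573/405 nm.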
PTAP TSG101 blk: blocks PTAP/TSG101 interaction to inhibit HIV-1 budding; Q99816; Fluorescence polarization, FITC-PTAP peptide / Tsg101 binding; Potency, µM (top dose mostly 115 µM), actives largely listed as inhibitors; 340,000 tested, under 10 active; active means well fitted inhibition curve with a large enough effect in the main read-out, with a control signal flat, not every such curve was filed as active; inconclusive means small, poorly fitted or top-dose-only effect, or effect the other way, or a change in a side signal; inactive means no such curve, though single readings can be large or run the other way
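Compounds were pin-transferred onto Tsg101 binding domain (10 uM final) in HEPES pH 7.5 buffer, then FITC-PTAP peptide was added at 50 nM final. After 20 min at RT, polarization reported peptide displacement across a qHTS concentration series.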
Vif-APOBEC3F blk: inhibitors of Vif-A3F interaction. 390,000 compounds, 0.2% hits. HeLa A3F-eYFP + Vif (tagged APOBEC3F with the HIV-1 protein that degrades it), YFP fluorescence increase. Potency, µM (titrated, usually from 46.1 µM); further: nearly all actives have a fitted effect of over 65% in size
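HeLa cells stably expressing Vif plus C-terminally eYFP-tagged A3F were seeded, incubated overnight at 37 deg C, dosed with compound, incubated overnight again at 37 deg C. Yellow fluorescence (Ex 488/Em 500-530) reported blocked Vif-mediated A3F-eYFP degradation.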
Vif-APOBEC3G blk: Vif-A3G binding inhibition; AID 602310; 410,000 compounds, 0.076% hits; HeLa A3G-eYFP + Vif (tagged APOBEC3G with the HIV-1 protein that degrades it), YFP fluorescence, overnight; Potency, µM (highest dose often 46.1 µM), actives largely listed as inhibitors; further: nearly all actives have a fitted effect of over 60% in size
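HeLa cells stably expressing Vif and C-terminally eYFP-tagged A3G, seeded overnight at 37 deg C, then exposed to compound by pintool overnight at 37 deg C. Rise in yellow fluorescence (Ex 488/Em 500-530, Acumen) marks blocked Vif-driven A3G degradation.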
pAkt inh: blocks phosphorylation of Akt | activity change, % for hits at 50 µM | 360,000 compounds, 0.32% hits | Neuro2A IGF-stimulated pAkt S473 HTRF, 20 min; hits give low values; in the data active means activity change below about -80%; inconclusive means mostly about -51% to -80%
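Neuro2A cells (4,500/well, DMEM with 0.5% FBS) were treated with compound at a single 50 µM final concentration, stimulated with 6 nM IGF for 20 min at 37 °C, and lysed. Phospho-Akt Ser473 was read by HTRF as 665/615 ratio ×10^4.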
S-ASM inh: blocks human secretory acid sphingomyelinase; placental ASM, HMU-PC fluorogenic substrate, 60 min; Potency, µM (titrated, usually from 57.5 µM), actives largely listed as inhibitors; 340,000 compounds, 0.006% hits; AID 504937
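qHTS format. ASM enzyme prepared from human placenta hydrolyses the fluorogenic substrate HMU-PC0 (9 uM final) over 60 min at 37 °C after a 10 min compound preincubation.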
A number is an active result; – = inactive; ? = inconclusive; · = not tested or not shown; ! = repeats disagree. Unless noted, the call rests on the fitted dose curve; in most records, active means well fitted curve in the direction sought with a large enough effect; inconclusive means small, poorly fitted or top-dose-only effect, or another doubt; inactive means no such curve, though single readings can be large; an effect the other way counts as inactive or inconclusive.

SMILES	12-LOX inh	PTAP TSG101 blk	Vif-APOBEC3F blk	Vif-APOBEC3G blk	pAkt inh	S-ASM inh
CN1CCN(c2nc3ccccc3nc2NS(=O)(=O)c2ccc(Br)cc2)CC1	–	–	10µM	–	–	–
CCC(C)NC(=O)N1CC(c2nc(CCOCC3CCOCC3)no2)C1 (stereo not drawn)	–	·	·	·	·	·
COC(=O)C1=C(C)N(Cc2ccccc2)C(=O)N[C@H]1c1ccc(Br)cc1	–	–	–	–	–	–
CCc1ccccc1N/N=C(/c1ccccc1)c1ccc(Br)cc1	7.9µM	·	·	·	·	·
CC(C)(C)c1ccc(C(=O)NC(=S)NNC(=O)COc2ccccc2)cc1	32µM	–	–	–	–	–
CC(C)(C)Cc1nnc(NC(=O)CSc2ccccc2)s1	17.8µM	–	–	–	–	–
Cc1ccc(NC(=O)c2cc(N3C(=O)C=CC3=O)ccc2Cl)cc1C	3.5µM	–	–	–	–	–
COc1ccc(Nc2nc(C)c(NC(=O)c3cccc(C)c3)c(Nc3ccc(OC)cc3)n2)cc1	35µM	·	·	·	·	·
O=c1[nH]c(-c2ccccc2)cs1	–	–	–	–	–	–
O=C(CN1CCCCCC1)Nc1ccccc1	–	–	–	–	–	–
CCCn1c(=O)n(CC(=O)Nc2ccc(C(C)CC)cc2)c(=O)c2c1nc(C)n2CCOC (stereo not drawn)	–	·	·	·	·	·
CCCCOc1ccc(C(=O)OCC(=O)c2cccs2)cc1	–	·	·	·	·	·
Cc1ccc(CN2CCC(CNC(=O)c3cnn(-c4ccccc4)c3C3CCN(C(=O)OC(C)(C)C)CC3)CC2)cc1	–	·	–	–	·	·
COCCn1cnnc1SCc1ccc(F)cc1	–	·	·	·	·	·
CC(C)(C)c1ccc(-c2cc(C[C@H]3CNCC[C@H]3CC(=O)NCc3ccc(F)cc3)no2)cc1	22µM	·	·	·	·	·
CCCCCCn1nc(C(=O)OC(C)C(=O)NC(N)=O)c2ccccc2c1=O (stereo not drawn)	–	·	·	·	·	·
CN(C)CCCN(Cc1cccc2ccccc12)Cc1cccc2ccccc12	5µM	·	·	·	·	·
COc1ccc(OCc2cc(C(=O)NCCN3CCCc4ccccc43)no2)c(Cl)c1	16µM	–	–	–	–	–
O=S(=O)(Nc1ccc(O)c2ccccc12)c1cccs1	32µM	–	–	–	–	–
N=C1/C(=C\c2ccc(OC(=O)c3ccco3)cc2)C(=O)N=C2SC=NN12	–	–	–	–	–	–
Cc1sc(NC(=O)/C=C/c2cccs2)c(C#N)c1C	7.9µM	·	·	·	·	·
O=c1c2c(n(Cc3cccnc3)n1CCc1ccccc1)CN(Cc1ccc3c(c1)CCO3)CC2	–	·	·	·	·	·
N#Cc1c(C(F)(F)F)cc(-c2ccco2)nc1SCc1ccccn1	?	–	25µM	?	–	–
COc1ccc(N=C2NC(=O)/C(=C\C=C\c3ccco3)S2)cc1	?	–	–	–	–	–
O=C(NC(=S)Nc1ccc(Cc2ccncc2)cc1)c1ccccc1	?	–	–	–	–	–
SMILES	12-LOX inh	PTAP TSG101 blk	Vif-APOBEC3F blk	Vif-APOBEC3G blk	pAkt inh	S-ASM inh
O=[N+]([O-])c1ccccc1N/N=C/c1cccc(O)c1O	–	–	–	–	–	–
COc1ccc(-c2ccc3c(c2)[C@@H]2C[C@H](N(C)C(=O)C(C)(C)C)[C@H]([C@H](C)O)C(=O)N2CC3)cc1	11.2µM	–	–	–	–	–
Brc1ccc(-c2noc(Cc3cccs3)n2)o1	25µM	·	·	·	·	·
Cc1ccc(-c2c[nH]c(=S)n2-c2ccccc2F)cc1	35µM	–	–	–	–	–
CC1CCN(CCOCCOc2ccc(Br)cc2Cl)CC1	?	–	–	–	–	–
O=C(Cn1cccc1-c1nc(-c2ccc(F)c(Br)c2)no1)NC1CCCC1	–	·	·	·	·	·
Cc1ccc(-n2nc3c(N4CCCC(C(=O)NCc5ccccc5C)C4)nnc(C)c3c2C)cc1 (stereo not drawn)	–	·	13µM	–	·	·
CCCCc1nc(NCCOCCO)c(C#N)c2c1CCCC2	–	·	·	·	·	·
COc1ccc(-c2nn(-c3ccccc3)cc2/C=N/NC(=O)c2ccc(Br)o2)cc1	–	–	–	–	–	–
CC(=O)c1cn(CC(=O)Nc2ccccc2C)c2ccccc12	?	–	·	–	-111.3%	–
Cc1cccc(Nc2nc(-c3ccc(O)cc3O)cs2)n1	25.1µM	–	–	–	–	?
Cc1cc(SCC(=O)NN2C(=O)NC3(CCC(C)CC3)C2=O)nc2ccccc12 (stereo not drawn)	–	·	·	·	·	·
O=C(Cc1ccc(Cl)cc1)N/N=C/c1ccc(O)c(O)c1	14.1µM	·	–	–	–	·
COc1cccc(C2CC3(CC(C)(C)NC(=S)N3)Oc3cc(O)ccc32)c1 (stereo not drawn)	?	–	–	–	–	–
Cc1[nH]c(=O)nc(SCc2cccc(Cl)c2)c1C#N	?	–	–	–	–	–
O=c1ccc(C(F)(F)F)cn1Cc1coc(-c2ccccc2)n1	–	·	·	·	·	·
Cc1cnc(NC(=O)c2ccc3c(c2)C(=O)N(Cc2ccco2)C3=O)s1	–	–	–	–	-120%	–
O=S(=O)(NCCN1CCOCC1)c1ccc(F)c(Cl)c1	20µM	–	–	–	–	–
CNc1nc(-c2ccoc2)nc2ccccc12	35µM	·	·	·	·	·
CNc1ccc(Br)cc(C(=O)/C=C/c2ccc(Cl)cc2Cl)c1=O	13µM	–	?	?	–	–
COc1ccc(N=Cc2c(O)n(-c3ccc(OC)cc3)c(=O)c3ccccc23)cc1	–	–	11.2µM	–	–	–
Fc1ccc(-c2csc(=S)[nH]2)cc1	7.9µM!	–	?	–	–	–
CCOc1ccc(-c2[nH]ncc2-c2ccc(Br)cc2)c(O)c1	28.2µM	·	·	·	·	·
COc1ccc(/C=C/CN2CCC(n3nccc3NC(=O)C3CC3)CC2)cc1	25.1µM	–	–	–	–	–
CCOC(=O)C1(C)/C(=N/Nc2cccc(Cl)c2)C(=O)C(=O)N1c1ccccc1 (stereo not drawn)	22µM	–	–	–	–	–
SMILES	12-LOX inh	PTAP TSG101 blk	Vif-APOBEC3F blk	Vif-APOBEC3G blk	pAkt inh	S-ASM inh
Cc1ccc(/C=C2\Cc3ccccc3C2=O)cc1	–	·	·	·	·	·
Cc1cccc(OC[C@H]2C[C@@H](NC(=O)C3CCCC3)[C@H](O)[C@@H]2O)n1	–	·	·	·	·	·
C[C@H]1[C@@H]2[C@@H](O)C([C@H](C)C(=O)NC3CCCCC3)CC[C@@]2(C)CC[C@@H]1NC(=O)c1cnccn1 (stereo partly drawn)	–	·	·	·	·	·
COc1cc(N=c2ssnc2Cl)c(OC)cc1Cl	2.51µM!	–	–	–	–	–
Cc1ccc(-c2cc(C(=O)Nc3ccc(C(N)=O)cc3)c3ccccc3n2)o1	7.94µM	·	·	·	·	·
Cc1nc2cc(NC(C)C(=O)Nc3cccc(Cl)c3)ccc2o1 (stereo not drawn)	–	·	·	·	·	·
Cc1cccc(C(=O)NC(=S)Nc2ccc(S(=O)(=O)N3CCCCC3)cc2)c1	11µM	–	–	–	–	–
OC(COc1ccccc1F)CN(Cc1ccccc1)CC(O)COc1ccccc1F (stereo not drawn)	–	·	·	·	·	·

Bioassay records: PubChem BioAssay, National Center for Advancing Translational Sciences (NCATS)
